TSHR antagonist = Antagonists of the Thyroid Stimulating Hormone Receptor: HTS campaign | TSHR-expressing cells, TSH-stimulated cAMP HTRF, 2 h; stronger effect = lower value | activity change, negative = inhibition, % at 11.5 µM | AID 504810, 2011 | actives 0.2% (n = 330,000);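 active = activity change below a set negative limit, meaning inhibition stronger than a set level, cut at about -70% in these data; inconclusive = activity change between two set negative limits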
Target sequence (P16473 whole entry, looked up): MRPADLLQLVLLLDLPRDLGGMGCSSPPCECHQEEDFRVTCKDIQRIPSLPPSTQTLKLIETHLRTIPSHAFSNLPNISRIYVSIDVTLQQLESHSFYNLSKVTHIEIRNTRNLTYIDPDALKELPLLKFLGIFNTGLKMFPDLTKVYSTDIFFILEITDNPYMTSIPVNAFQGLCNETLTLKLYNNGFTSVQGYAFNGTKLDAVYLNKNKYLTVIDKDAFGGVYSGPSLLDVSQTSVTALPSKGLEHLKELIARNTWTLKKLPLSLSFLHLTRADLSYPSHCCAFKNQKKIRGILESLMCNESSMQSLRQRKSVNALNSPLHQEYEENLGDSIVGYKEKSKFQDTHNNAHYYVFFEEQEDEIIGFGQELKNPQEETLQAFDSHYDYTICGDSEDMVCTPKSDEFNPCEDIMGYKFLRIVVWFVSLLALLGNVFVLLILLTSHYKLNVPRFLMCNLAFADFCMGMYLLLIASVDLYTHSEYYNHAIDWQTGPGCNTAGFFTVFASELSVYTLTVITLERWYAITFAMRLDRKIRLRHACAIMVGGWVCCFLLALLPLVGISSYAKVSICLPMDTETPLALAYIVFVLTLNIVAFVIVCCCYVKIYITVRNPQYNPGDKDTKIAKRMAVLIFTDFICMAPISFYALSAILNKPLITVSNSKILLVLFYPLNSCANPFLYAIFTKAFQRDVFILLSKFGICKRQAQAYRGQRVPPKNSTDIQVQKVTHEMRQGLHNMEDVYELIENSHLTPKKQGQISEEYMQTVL
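Competitive HTRF cAMP read-out (cryptate anti-cAMP antibody, cAMP-d2; 30 min, room temperature) in freshly harvested TSHR cells. Compounds added before TSH at EC80 (4nM final), followed by 2 hours' incubation at 37 deg C.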
ELG1 DNA repair = qHTS screen for small molecules that inhibit ELG1-dependent DNA repair in human embryonic kidney (HEK293T) cells expressing luciferase-tagged ELG1. HEK293T ELG1-luciferase reporter, luminescence, 16 h; DNA damage induced by 5-fluorouridine. actives 2.3% (n = 330,000). AID 504467, 2011. Potency, µM (doses to about 46.1 µM), inactives show at the top dose activity change, negative = inhibition, actives largely listed as inhibitors; also: potency is read from the fitted curve at half-maximal effect; nearly all actives have a fitted effect of over 55% in size
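DMSO vehicle served as the neutral condition. Each well held 2,000 cells given 5-fluorouridine plus compound; after 16 hr at 37 °C/5% CO2, ONE-Glo was added and luciferase measured 30 min later.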
VP16 counter = VP16 counterscreen qHTS for inhibitors of ROR gamma transcriptional activity | actives 3.5% (n = 310,000) | Drosophila S2 Gal4-VP16 UAS-luciferase, luminescence, 20 h | AID 2546, 2010 | Potency, µM (doses to about 53.6 µM), without a hit: top-dose activity, negative = inhibition, actives largely listed as inhibitors;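 also: Gal4-VP16 expression switched on by copper sulfate through the metallothionein promoter; potency is read from the fitted curve at half-maximal effect; nearly all actives have a fitted effect of over 50% in size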
RORg inh = qHTS for inhibitors of ROR gamma transcriptional activity. Nuclear receptor ROR-gamma (Mus musculus), P51450. Potency, µM (top dose mostly 53.6 µM), inactives show top-dose activity change, negative = inhibition, usual class: inhibitors. actives 5.4% (n = 310,000). AID 2551, 2010. Drosophila S2 Gal4-RORgamma UAS-luciferase reporter, 20 h; also: potency is read from the fitted curve at half-maximal effect; nearly all actives have a fitted effect of over 60% in size
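ROR gamma transcriptional activity was tracked as Gal4-UAS luciferase output in stably transfected Drosophila Schneider cells, with compound added 1 hr before 700 uM copper sulfate induction and a 20 hr ambient-temperature incubation.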
B2AR arrestin = qHTS assay of beta-arrestin-biased ligands of beta2-adrenergic receptor. actives 0.02% (n = 330,000). beta-arrestin recruitment to beta2AR, cell-based reporter. Potency, µM (highest dose often 46.1 µM), for inactives: top-dose activation, hits mostly activators;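 also: potency is read from the fitted curve at half-maximal effect; 0% = DMSO controls and full agonism = EC100 isoproterenol or metaproterenol; nearly all actives have a fitted effect of over 65% in size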
* marks the source's active call; other numbers are inactive results; ? = inconclusive; nt = not tested or not shown; [ ] = remark or other dose. Hits are enriched below; roughly 7.5% of the tested compounds scored in any of these assays. Unless noted, calls follow the shape of the dose curve; as a rule, active = well fitted curve in the direction sought with a large enough effect; inconclusive = small, poorly fitted or top-dose-only effect, or another doubt; inactive = no such curve, though single readings can be large; an effect the other way counts as inactive or inconclusive. Unless noted, % is scaled to controls: 0 for no effect and ±100 for the full control effect.

SMILES | TSHR antagonist | ELG1 DNA repair | VP16 counter | RORg inh | B2AR arrestin
CC1CCC(NC(=O)C2CC(=O)N(c3ccc(Cl)cc3)C2)CC1 (centres undefined) | -34 | 2% | -5% | 8% | 0%
CCC[C@H](NC(=O)[C@H](Cc1ccc(O[S+](=O)([O-])O)cc1)NC(=O)OC(C)(C)C)C(=O)NCC(=O)N[C@@H](Cc1c[nH]c2ccccc12)C(=O)N[C@@H](CCC)C(=O)N[C@@H](CC(=O)OCCc1ccccc1)C(=O)O | nt | nt | -9% | 2% | nt
CC(CN1CCN(C/C=C/c2ccccc2)CC1)c1ccccc1 (centres undefined) | 5 | -7% | 1% | -11% | 0%
Cc1cccc(N2CCN(C(=O)CCN3C(=O)C4C5C=CC(C5)C4C3=O)CC2C)c1 (centres undefined) | -1 | -18% | -3% | 8% | 0%
CCC(C)c1ccc(S(=O)(=O)N2CCN(C(=O)COc3ccc4c(C)cc(=O)oc4c3)CC2)cc1 (centres undefined) | -6 | 8.2µM* | -12% | -5% | 0%
CCCCCCCCCCCCCC/C(C(=O)O)=C(\C)C(=O)O | nt | nt | -10% | 35% | nt
CCOC(=O)C1CCN(C(=O)c2cccc(S(=O)(=O)N3c4ccccc4CC3C)c2)CC1 (centres undefined) | -11 | 19% | nt | nt | 0%
Cc1cc2ccccn2c1C(=O)c1ccncc1 | -3 | 1% | -3% | 4% | 0%
CN=c1scc(-c2cccs2)n1/N=C/c1ccc(O)c(O)c1O | -23 | ? | 1.4µM* | 1.1µM* | 0%
CN(CC(=O)Nc1ccccc1Br)Cc1nc2ccccc2c(=O)[nH]1 | 2 | -17% | -17% | 28µM* | 0%
COc1cc([N+](=O)[O-])cc(/C=N/NC(=O)c2cc(-c3ccccc3)nc3ccccc23)c1O | -1 | ? | 4.5µM* | 2µM* | 0%
N#CC1=C(N)OC2=C(C(=O)CCC2)C1c1cc2c(cc1Br)OCO2 (centres undefined) | -9 | 21% | 2% | 0% | -1%
O=C(CCCc1nc2ccccc2s1)N1CCN(c2ccccc2)CC1 | -2 | -3% | 4µM* | 0% | -1%
O=C(Nc1nnc(CSCc2ccc(Cl)cc2)s1)c1cccc([N+](=O)[O-])c1 | -20 | -16% | 10µM* | 11µM* | -1%
CC(=O)c1cccc(NC(=O)C2CCN(S(=O)(=O)c3cccs3)CC2)c1 | -3 | ? | -1% | 23% | 0%
Cc1ccc(S/C=C\C(=O)c2ccccc2)cc1 | -21 | ? | 14µM* | -13% | 0%
Cc1nc(=S)c2c([nH]1)-c1ccccc1CC21CCCCC1 | -14 | 9% | 1µM* | 0.2µM* | -1%
CC(C)(C)C1CCC(=NNC(=O)CN(c2ccccc2)S(C)(=O)=O)CC1 (centres undefined) | -2 | 4% | 2% | -10% | -1%
O=C(O)/C=C/c1ccc2ccccc2n1 | -4 | -24% | -5% | 44% | 0%
CCN(CC)S(=O)(=O)c1cccc(-c2n[nH]c(=S)n2C)c1 | -10 | 1% | -4%[10 µM] | ? | 0%
Oc1ccccc1/C=N/n1c(COc2ccccc2)n[nH]c1=S | 19 | 7% | -29% | 11µM* | -1%
COc1cc(CC(=O)Nc2nc(-c3ccccc3)c(C(C)=O)s2)cc(OC)c1OC | -31 | 8.2µM* | -6% | 13% | -1%
COc1ccccc1N1CCN(C(=O)c2ccc(-c3ccc(Cl)cc3)o2)CC1 | -6 | ? | nt | nt | 0%
COCCCNC(=S)NNC(=O)c1cc(-c2ccncc2)nc2ccccc12 | 6 | 19% | ? | ? | 0%
Cc1ccc(SCc2cn3cccnc3n2)cc1 | -17 | ? | -2% | 11% | 0%
SMILES | TSHR antagonist | ELG1 DNA repair | VP16 counter | RORg inh | B2AR arrestin
CC(=O)OCC(NC(=O)C(C)NC(=O)OC(C)(C)C)C1OC(n2cc(C)c(=O)[nH]c2=O)C(OC(C)=O)C1OC(C)=O (centres undefined) | nt | nt | 1% | -1% | nt
O=C(O)[C@H]1CCCNC1 | nt | nt | -8% | 26% | nt
CSCC[C@H](N)C(=O)N[C@@H](CCCN=C(N)N)C(=O)N[C@@H](CC(C)C)C(=O)N[C@@H](Cc1ccccc1)C(=O)N[C@H](C(=O)O)C(C)C | nt | nt | -4% | 4% | nt
Cc1ccc(CSc2nc3c(c(N(C)C)n2)CCCC3)cc1 | -15 | -4% | -6%[0.365 µM] | ? | -1%
CCOc1ccc(/C=N/Nc2nc(N3CCCC3)nc(N3CCCC3)n2)cc1OC | 8 | ? | ? | 13µM* | -1%
Cc1ccccc1C(=O)N1CCN(c2ccc(NC(=O)c3ccco3)cc2Cl)CC1 | -34 | 2.1µM* | 6.3µM* | ? | 0%
Clc1ccc(-c2csc(=Nc3cccnc3)n2CCCn2ccnc2)cc1Cl | -7 | 8.2µM* | -10% | ? | -1%
Cc1cc2n(n1)SC(Nc1ccccc1)N2 (centres undefined) | 33 | ? | 4.5µM* | 3.2µM* | 0%
CC(C)[N+](C)(C)CC(O)COc1cccc2ccccc12 (centres undefined) | nt | nt | -5% | 0% | nt
CCC(=O)Nc1ccc(NC(=S)NC(=O)Cc2ccccc2)cc1 | -5 | -2% | -8% | -2% | -1%
CN(CCO)c1ccc(-c2n[nH]c(=O)c3ccccc23)cc1[N+](=O)[O-] | -5 | ? | -2% | -7% | -1%
CCOc1ccc(S(=O)(=O)N2CCN(C)CC2)cc1NC(=O)c1ccccc1F | 24 | -20% | ? | 4µM* | 0%
O=C(CN1C(=O)/C(=C/c2cccc(Cl)c2)SC1=S)NC1C=CS(=O)(=O)C1 (centres undefined) | -7 | 15% | ? | 13µM* | 0%
CSc1cccc(NC(=O)COc2cccc3ccccc23)c1 | -12 | -13% | 6% | 5% | 0%
CCSc1nnc(NC(=O)C2Cc3ccccc3CN2C(=O)c2ccco2)s1 (centres undefined) | -1 | 14% | ? | 10µM* | 0%
C(=C\c1nccc2c1[nH]c1ccccc12)/c1ccccc1 | -11 | ? | 4µM* | 1.6µM* | -1%
COc1cc(NC(=S)NC(C)(C)C)c(OC)cc1Cl | 9 | ? | ? | 5µM* | -1%
O=C(NCc1ccccc1)C1=C[C@@H](c2csc3ccccc23)C[C@@H](OCCCCO)O1 | 3 | -22% | 15% | ? | 0%
